# Assay results as given in the supplement of paper PMC12819154, “High-throughput peptide-centric local stability assay extends protein–ligand identification to membrane proteins, tissues and bacteria” (Nature Structural & Molecular Biology, 2025).
# Compound: CN[C@@H]1C[C@H]2O[C@@](C)([C@@H]1OC)n1c3ccccc3c3c4c(c5c6ccccc6n2c5c31)C(=O)NC4 [staurosporine]
# Assay: log2 fold change of tryptic peptide abundance, ligand vs vehicle (limited proteolysis) (log2 ratio); higher = more trypsin-susceptible (destabilized)
# Conditions: ligand concentration: 20 uM; sample: mouse liver crude lysate; replicate design: treated separately
# Chain of UniProt Q8N9S3 (Q8N9S3 whole entry): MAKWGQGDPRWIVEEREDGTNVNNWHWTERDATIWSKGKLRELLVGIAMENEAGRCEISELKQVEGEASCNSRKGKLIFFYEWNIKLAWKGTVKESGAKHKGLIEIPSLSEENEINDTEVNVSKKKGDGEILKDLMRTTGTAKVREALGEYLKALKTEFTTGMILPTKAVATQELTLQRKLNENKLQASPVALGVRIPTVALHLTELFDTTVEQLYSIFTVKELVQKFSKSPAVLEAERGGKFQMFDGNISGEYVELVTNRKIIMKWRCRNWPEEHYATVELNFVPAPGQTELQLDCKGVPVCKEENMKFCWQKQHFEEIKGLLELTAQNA
# Chain of UniProt Q7TSE6 (Q7TSE6 whole entry): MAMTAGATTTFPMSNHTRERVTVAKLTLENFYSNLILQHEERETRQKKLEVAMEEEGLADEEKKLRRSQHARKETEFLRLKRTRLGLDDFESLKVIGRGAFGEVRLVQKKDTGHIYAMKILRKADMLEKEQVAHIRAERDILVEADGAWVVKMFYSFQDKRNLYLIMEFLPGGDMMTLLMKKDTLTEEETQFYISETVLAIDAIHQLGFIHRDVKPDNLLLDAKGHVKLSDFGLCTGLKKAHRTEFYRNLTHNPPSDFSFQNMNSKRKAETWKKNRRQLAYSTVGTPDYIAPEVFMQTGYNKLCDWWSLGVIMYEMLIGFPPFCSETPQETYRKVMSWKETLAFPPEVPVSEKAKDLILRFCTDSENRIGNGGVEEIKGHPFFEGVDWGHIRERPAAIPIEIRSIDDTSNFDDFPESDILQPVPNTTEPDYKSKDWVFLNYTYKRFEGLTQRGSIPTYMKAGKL
# Chain of UniProt Q3TWW8 (Q3TWW8 whole entry): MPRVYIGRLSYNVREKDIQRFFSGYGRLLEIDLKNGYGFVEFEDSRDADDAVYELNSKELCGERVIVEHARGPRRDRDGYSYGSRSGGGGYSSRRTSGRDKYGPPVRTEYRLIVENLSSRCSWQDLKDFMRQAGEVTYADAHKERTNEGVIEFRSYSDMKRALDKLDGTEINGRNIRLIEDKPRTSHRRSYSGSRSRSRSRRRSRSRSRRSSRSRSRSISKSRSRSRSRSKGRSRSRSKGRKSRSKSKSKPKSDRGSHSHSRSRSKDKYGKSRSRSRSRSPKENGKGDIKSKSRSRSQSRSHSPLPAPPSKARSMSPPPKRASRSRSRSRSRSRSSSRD
# Chain of UniProt A2A974 (A2A974 whole entry): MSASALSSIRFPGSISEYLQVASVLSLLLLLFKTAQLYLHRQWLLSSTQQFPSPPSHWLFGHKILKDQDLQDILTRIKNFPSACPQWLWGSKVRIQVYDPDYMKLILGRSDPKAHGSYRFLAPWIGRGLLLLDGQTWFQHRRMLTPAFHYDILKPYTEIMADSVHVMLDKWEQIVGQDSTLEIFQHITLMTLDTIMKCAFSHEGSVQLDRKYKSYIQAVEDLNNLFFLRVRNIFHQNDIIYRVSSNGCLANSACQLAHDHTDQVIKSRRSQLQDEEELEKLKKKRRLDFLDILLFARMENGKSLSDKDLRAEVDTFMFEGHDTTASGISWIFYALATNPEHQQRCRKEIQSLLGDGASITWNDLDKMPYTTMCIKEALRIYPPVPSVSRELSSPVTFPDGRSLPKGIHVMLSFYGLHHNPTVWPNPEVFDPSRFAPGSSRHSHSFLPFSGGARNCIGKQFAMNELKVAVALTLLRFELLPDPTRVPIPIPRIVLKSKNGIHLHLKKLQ
row,Target,log2 fold change
1,"UniProt Q3TWW8 (peptide sequence: CSWQDLKDFMR, peptide start residue: 121)",1.07
2,"UniProt A2A974 (peptide sequence: SLSDKDLR, peptide start residue: 303)",0.2
3,"UniProt Q7TSE6 (peptide sequence: LSDFGLCTGLKK, peptide start residue: 228)",-2.66
4,"UniProt Q8N9S3 (peptide sequence: SPAVLEAER, peptide start residue: 231)",0.295
